Inconclusive results are not listed. Entries that show only a call come without a potency. The source made the active and inactive calls. The call rests on the fitted dose curve; in most records, active means well fitted activation curve with a large enough effect; inconclusive means small, poorly fitted or top-dose-only effect; inactive means no such curve, though single readings can be large or run the other way.

In the experiment the target is Cellular tumor antigen p53 (Homo sapiens) (UniProt P04637). The experiment can be described thus: Confirmatory qHTS for small molecule compounds that upregulate eGFP-tagged delta133p53alpha (in C-terminal) cells. To be noted: delta133p53alpha-eGFP (C-terminal) reporter cells, GFP fluorescence upregulation; series mostly up to 57.5 µM. The text has this: Assay Development and Screening Technology
Chain of Cellular tumor antigen p53 (Homo sapiens) (P04637 whole entry, looked up): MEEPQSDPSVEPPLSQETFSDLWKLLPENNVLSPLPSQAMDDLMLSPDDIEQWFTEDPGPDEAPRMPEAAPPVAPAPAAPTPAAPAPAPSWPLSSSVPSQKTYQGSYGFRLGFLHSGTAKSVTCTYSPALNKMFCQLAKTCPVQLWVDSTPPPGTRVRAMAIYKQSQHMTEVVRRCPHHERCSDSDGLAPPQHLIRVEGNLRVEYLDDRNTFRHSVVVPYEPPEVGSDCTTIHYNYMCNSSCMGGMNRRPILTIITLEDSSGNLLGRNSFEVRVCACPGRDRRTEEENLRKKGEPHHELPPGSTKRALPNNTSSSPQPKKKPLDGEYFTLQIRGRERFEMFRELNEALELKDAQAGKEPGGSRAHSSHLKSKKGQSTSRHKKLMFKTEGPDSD
National Center for Advancing Translational Sciences (NCATS),
National Institute of Health (NIH), Rockville, Maryland
Cellular senescence (CS) is one of the hallmarks of aging and age-related diseases. Senescent cells are characterized by an irreversible growth arrest, an increase in senescence-associated beta-galactosidase (SA-beta-gal) activity and p16INK4a expression, an activation of the DNA damage response pathways, and the emergence of a senescence-associated secretory phenotype (SASP).
Delta133p53alpha, a human/primate-specific p53 protein isoform, delays or inhibits the induction of CS and SASP in various types of human cells, including progeria-derived fibroblasts, primary normal astrocytes, and CD8+ T lymphocytes. Induction of delta133p53alpha with small molecule compounds may provide therapeutic opportunities for inhibition of senescence/SASP-associated pathologies in progeria syndromes, astrocyte-mediated neuroprotection in neurodegenerative diseases, and possibly prevention and treatment of a wider range of senescence- and aging-associated diseases.
Here we report the development and validation of a cell-based quantitative high throughput screening (qHTS) assay in 1,536-well format. This qHTS assay uses the NCI-H358 cell line with doxycycline-inducible expression of enhanced green fluorescent protein (eGFP)-tagged delta133p53alpha, which allows efficient and highly quantitative measurement of the protein levels.
PROTOCOL TABLE (as described by Inglese J, Shamu CE and Guy RK. 2007)
SEQUENCE No. (e.g., 1, 2, 3, etc.); […] (e.g., Cells, Incubation, Reagent, etc.); VALUE; DESCRIPTION.
1; Cells; 4uL; 800 doxycycline treated cells / well in doxycycline-free media, 1536-well black, clear-bottom low base Aurora microplates.
2; Compounds; 23 nL; Kalypsis pin tool (Wako) equipped with 1536-well pin heads, 5-azacytidine positive control.
3; Incubation; 24 hr; 37C, 5% CO2; 95% relative humidity.
4; Aspiration; 1x; BioTek EL406 washer dispenser (Agilent).
5; Fixing; 3.5% paraformaldehyde, BioTek EL406 washer dispenser (Agilent).
6; Washing; 1x PBS; BioTek EL406 washer dispenser (Agilent).
7; Nuclei staining; 1:1000 dilution of Hoechst 33342 (Thermofisher), BioTek EL406 washer dispenser (Agilent).
8; Incubation; 20 min; in the dark at room temperature.
9; Washing; 2x, 1x PBS (ThermoFisher), BioTek EL406 washer dispenser (Agilent).
10; Reagent; 10 uL; 1x PBS per well, sealed with clear adhesive tape.
11; Detection; Fluorescence, Acumen eX3 laser scanning cytometer (STP Labtech), GFP filters […].
NOTES (numbers refer to sequence numbers above).
1. NCI-H358 cells expressing eGFP-tagged delta133p53alpha were grown in T75 culture flasks and treated with doxycycline for 24h, at 10 ng/ml for eGFP-D133p53a cells (N-terminal cell) and 100 ng/ml for D133p53a-eGFP cells (C-terminal cells). Cells were trypsinized, counted using a Counted 3 Automated Cell Counter (Thermo Fisher), and diluted to a concentration of 200,000 cells/ml. A Multidrop Combi Reagent Dispenser (ThermoFisher) was used to dispense 800 cells/well in […] of doxycycline-free media, into 1536-well black/clear bottom low base plates (AuroraMicroplates).
2. After plating cells, 23 nl of compound library, DMSO vehicle control or positive control (5-azacytidine) were transferred by Pin Tool (Wako). The plate map layout was the same for each plate: (column 1) non-doxycycline treated cells + DMSO vehicle control; (column 2) doxycycline treated cells + DMSO vehicle control baseline; (column 3) doxycycline treated cells + positive control 57.5 uM final concentration 5-azacytidine; (column 4) doxycycline treated cells + serial dilution of 5-azacytidine, 16-point 1:2 titration spanning 1.8 nM to […] final concentration; (columns 5-48) doxycycline treated cells + titration of library compounds.
3. Cells were incubated at 37 °C, 5 % CO2, 95% RH with breathable metal lid for 24h.
4-10. […]
For the compound `C[C@]12CC[C@@H]3c4ccc(O)cc4C[C@@H](CCCCCCCCCS(=O)CCCC(F)(F)C(F)(F)F)[C@H]3[C@@H]1CC[C@@H]2O` (stereo not given in full), the Potency entry is “inactive”.
On to `CCOC(=O)Nc1ccc(NCc2ccc(F)cc2)nc1N`, for which the Potency entry was “inactive”.
`Brc1c(Br)c(Br)c2n[nH]nc2c1Br`: the Potency entry was “inactive”.
On to `O[Si](CCCN1CCCCC1)(c1ccc(F)cc1)C1CCCCC1` (stereo not given), for which the Potency entry is “inactive”.
As to `O=C(O)c1cc2cc(F)ccc2[nH]1`, the Potency entry was “inactive”.
Then `O=C(c1cc(O)c(O)c([N+](=O)[O-])c1)c1ccccc1F`, with “inactive”; and `CC(C)(C)c1ccc(S(=O)(=O)/C=C/C#N)cc1`, with 13.7 µM (active); and `C=CCNc1ncnc2ccc(Br)cc12`, with “inactive”.
Turning to `CN(C)S(=O)(=O)c1ccc2c(c1)/C(=C/c1cc3c([nH]1)CCCC3)C(=O)N2`, the Potency was 0.769 µM (active).
Then `Cc1cc(O)c2c(c1)C(=O)c1cc(O)cc(O)c1C2=O`, with 21.7 µM (active); and `CN(C)C(=O)C(CCN1CCC(O)(c2ccc(Cl)cc2)CC1)(c1ccccc1)c1ccccc1`, with “inactive”.
Turning to `CN(C)c1nc(N)c(C(=O)N=C(N)N)nc1Cl`, the Potency entry was “inactive”.
On to `C[n+]1cc2c3c(ccc2c2ccc4cc5c(cc4c21)OCO5)OCO3`, for which the Potency was 0.968 µM (active).
For the compound `O=C1NC(=O)c2cc(Nc3ccccc3)c(Nc3ccccc3)cc21`, the Potency is 9.68 µM (active).
The entry for `CC(C)(C(=O)O)c1ccc(C(O)CCCN2CCC(C(O)(c3ccccc3)c3ccccc3)CC2)cc1` (stereo not given) is “inactive”; for `Cc1ccc(S(=O)(=O)/C=C/C#N)cc1` it is 21.7 µM (active).
The entry for `CCN1CCCC1CNC(=O)c1cc(S(N)(=O)=O)ccc1OC` (stereo not given) is “inactive”.
`Brc1c(Br)c(Br)c2[nH]cnc2c1Br`: the Potency was 21.7 µM (active).
Regarding `Nc1nc2ccc(Cl)cc2c2nc(-c3ccco3)nn12`, the Potency entry is “inactive”.
As to `CC1c2cccc(O)c2C(O)=C2C(=O)C3(O)C(O)=C(C(N)=O)C(=O)C(N(C)C)C3C(O)C21` (stereo not given), the Potency is 0.0061 µM (active).
On to `O=C1NCc2c1c1c3ccccc3[nH]c1c1[nH]c3ccccc3c21`, for which the Potency is 27.3 µM (active).
Regarding `CC[n+]1c(/C=C/C=C2/N(C)c3ccccc3C2(C)C)sc2ccccc21`, the Potency is 12.2 µM (active).
Take `Cc1ccc(S(=O)(=O)N[C@@H](Cc2ccccc2)C(=O)CCl)cc1`: the Potency was 15.3 µM (active).
As to `CCCC(=O)NCCc1c2n(c3ccc(OC)cc13)CCCc1ccccc1-2`, the Potency entry was “inactive”.
Consider `Cc1cccc(-c2[nH]ncc2-c2ccc3ncccc3n2)n1`, for which the Potency entry was “inactive”.
For `COC(=O)[C@H]1[C@H]2C[C@@H]3c4[nH]c5cc(OC)ccc5c4CCN3C[C@H]2C[C@@H](OC(=O)c2cc(OC)c(OC)c(OC)c2)[C@@H]1OC`, the Potency was 30.6 µM (active).
Turning to `N=S(=O)(O)Cc1noc2ccccc12`, the Potency entry was “inactive”.
Then `O=C1N(c2ccccc2)c2ccccc2C1(Cc1ccncc1)Cc1ccncc1`, with “inactive”.
On to `NS(=O)(=O)c1ccc(-n2nc(C(F)(F)F)cc2-c2ccc(Cl)cc2)cc1`, for which the Potency result is “inactive”.
Then `N#Cc1cc([N+](=O)[O-])c2sc(C(N)=O)[n+]([O-])c2c1`, with “inactive”; and `CCCCS(=N)(=O)CCC(N)C(=O)O` (stereo not given), with “inactive”.
With `CNC(=O)[C@H]1O[C@@H](n2cnc3c(NCc4cccc(I)c4)ncnc32)[C@H](O)[C@@H]1O`, the Potency entry was “inactive”.
Consider `O=C1C(SCCO)=C(SCCO)C(=O)c2ccccc21`, for which the Potency was 9.68 µM (active).
Regarding `O=[N+]([O-])c1ccc2c(c1)S(=O)(=O)C=C2`, the Potency was 8.63 µM (active).
`CCN(CC)CCCC(C)Nc1c2ccc(Cl)cc2nc2ccc(OC)cc12` (stereo not given): the Potency is 8.63 µM (active).
For `COc1cc(/C=C(\C#N)C(=O)c2ccc(O)c(O)c2)cc(I)c1O`, the Potency was 12.2 µM (active).
On to `COc1ccc(/C=C2\COc3ccc(C)cc3C2=O)cc1O`, for which the Potency is 43.2 µM (active).
The entry for `CC(=O)N[C@@H](CS)C(=O)O` is “inactive”.
Turning to `COc1cc2c(cc1OC)-c1cc(=Nc3c(C)cc(C)cc3C)n(C)c(=O)n1CC2`, the Potency result is “inactive”.
Take `CN(C)CCCC1(c2ccc(F)cc2)OCc2cc(C#N)ccc21` (stereo not given): the Potency entry was “inactive”.

(Values after PubChem BioAssay AID2060323 (National Center for Advancing Translational Sciences (NCATS), 2025).)
